Reference: publication PMC5540273 (PLoS ONE, 2017)

How the values were obtained:
Conditions in all cases: concentration: 1 μM, replicates: in singlicate; n = 1
[1] = system: LYN
[2] = system: T1, LZK
T1 construct: gene MAP3K13

[3] = system: MAK
[4] = system: MAP3K15
[5] = system: MAP3K1
[6] = system: MAP3K2
[7] = system: MAP3K3
[8] = system: MAP3K4
[9] = system: MAP4K2
[10] = system: MAP4K3
[11] = system: MAP4K4
[12] = system: MAP4K5
[13] = system: MAPKAPK2
[14] = system: MAPKAPK5
[15] = system: MARK1
[16] = system: MARK2
[17] = system: MARK3
[18] = system: MARK4
[19] = system: MAST1
[20] = system: T2, MEK1
T2 construct: gene MAP2K1
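Further: KINOMEscan kinase panel screen.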

Row | Structure (SMILES) | %Inh [1] [%] | %Inh [2] [%] | %Inh [3] [%] | %Inh [4] [%] | %Inh [5] [%] | %Inh [6] [%] | %Inh [7] [%] | %Inh [8] [%] | %Inh [9] [%] | %Inh [10] [%] | %Inh [11] [%] | %Inh [12] [%] | %Inh [13] [%] | %Inh [14] [%] | %Inh [15] [%] | %Inh [16] [%] | %Inh [17] [%] | %Inh [18] [%] | %Inh [19] [%] | %Inh [20] [%]
1 | COc1cc2ncnc(Nc3ccc4nc(-c5ccccc5)[nH]c4c3)c2cc1OC.Cl [GW282450] | 0 | 0 | 0 | 0 | 19 | 8 | 0 | 9 | 0 | 3 | 0 | 0 | 24 | 0 | 0 | 0 | 0 | 0 | 0 | 0
2 | Cl.O=C(Nc1cccc(-c2nn3ncccc3c2-c2ccnc(Nc3cccnc3)n2)c1)c1c(F)cccc1F [GSK312879] | 18 | 0 | 25 | 24 | 24 | 16 | 0 | 4 | 0 | 3 | 2 | 5 | 21 | 0 | 0 | 0 | 0 | 0 | 6 | 0
3 | Fc1cccc(COc2nnc(-c3ccc4c(c3)CCO4)o2)c1 | 6 | 14 | 0 | 17 | 17 | 0 | 0 | 0 | 0 | 2 | 0 | 0 | 0 | 11 | 14 | 24 | 0 | 24 | 21 | 5
4 | NC(=O)c1nnc2ccccc2c1N | 5 | 0 | 23 | 30 | 28 | 31 | 34 | 15 | 20 | 4 | 12 | 11 | 0 | 0 | 12 | 0 | 0 | 19 | 1 | 40
5 | Cc1cccc(-c2nc(C)cc(Nc3ccncc3)n2)n1 [GSK257997] | 0 | 0 | 16 | 0 | 21 | 0 | 0 | 14 | 0 | 0 | 2 | 0 | 20 | 0 | 0 | 0 | 4 | 0 | 0 | 0
6 | Cl.Oc1ccc(-c2nc(-c3ccccc3)[nH]c2-c2ccncc2)cc1 [SB-428218] | 33 | 47 | 18 | 0 | 0 | 0 | 0 | 7 | 0 | 0 | 0 | 0 | 13 | 0 | 0 | 0 | 0 | 0 | 0 | 0
7 | CN(C)CCN(C)C(=O)c1cc(-c2ccncc2)c(-c2ccc(Cl)c(O)c2)o1.Cl.Cl [SB-710397] | 24 | 15 | 42 | 0 | 2 | 0 | 0 | 14 | 0 | 0 | 18 | 0 | 2 | 0 | 0 | 0 | 0 | 0 | 10 | 0
8 | O=c1cc(N2CCOCC2)nc2n(Cc3cccc(Cl)c3Cl)ccn12 [GSK2286295] | 97.8 | 0 | 78 | 0 | 6 | 0 | 0 | 25 | 0 | 0 | 4 | 0 | 5 | 0 | 0 | 0 | 0 | 0 | 0 | 0
9 | COC(=O)c1c(-c2ccccc2)c2cc(OC)ccc2c(=O)n1Cc1ccccc1 | 32 | 0 | 33 | 0 | 24 | 0 | 11 | 12 | 0 | 0 | 0 | 0 | 10 | 0 | 19 | 21 | 0 | 22 | 20 | 0
10 | O=C(Nc1n[nH]c2cc(-c3cccc(F)c3F)ccc12)C1CC1 [SB-733894] | 0 | 100 | 21 | 0 | 4 | 6 | 30 | 0 | 0 | 12 | 32 | 0 | 0 | 0 | 27 | 25 | 0 | 7 | 18 | 1
